An excerpt weighted towards active compounds, which were near 0.95% of everything screened.
LmPK inhibitor – blocks Leishmania mexicana pyruvate kinase activity | Q27686 | purified LmPK, Kinase-Glo ATP luminescence, 1 h | Potency, µM (titrated, usually from 57.5 µM), hits mostly inhibitors | 290,000 tested, 0.37% active | AID 1721
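Purified LmPK (0.1 nM) converted ADP (0.1 mM) to ATP with PEP (0.5 mM) in imidazole buffer pH 7.2 with KCl and MgCl2, 1 h at room temperature. ATP was read by Kinase-Glo luminescence; data normalized to uninhibited and no-enzyme controls.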
Giardia FBPA inh-1 – blocks Giardia fructose-bisphosphate aldolase activity | A8B2U2 | purified Giardia FBPA | Potency, µM (doses to about 59.6 µM), most hits filed as inhibitors | 290,000 tested, 0.71% active | AID 2451; note: nearly all actives have a fitted effect of over 55% in size
Target sequence (A8B2U2 whole entry, looked up): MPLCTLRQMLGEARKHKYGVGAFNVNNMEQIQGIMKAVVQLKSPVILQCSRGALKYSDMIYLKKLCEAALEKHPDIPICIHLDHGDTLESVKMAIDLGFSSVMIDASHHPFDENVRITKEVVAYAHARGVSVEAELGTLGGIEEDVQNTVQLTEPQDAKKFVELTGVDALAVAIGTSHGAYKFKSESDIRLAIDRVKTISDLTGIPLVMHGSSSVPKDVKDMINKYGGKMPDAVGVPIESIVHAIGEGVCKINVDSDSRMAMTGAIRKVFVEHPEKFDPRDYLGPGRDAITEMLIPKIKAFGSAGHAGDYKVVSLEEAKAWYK
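Giardia FBPA (40 nM reagent) was preincubated 10 min at RT with compound (up to 57.5 uM final), then substrate plus GAPDH/TPI/NAD/arsenate coupling system with diaphorase/resazurin was added; resorufin fluorescence (525/598 nm) was read after 20 min.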
RE007 growth inh – less growth of the S. pombe RE007 Vpr strain; S. pombe RE007 Vpr strain, BacTiter-Glo ATP luminescence, 24 h; Potency, µM (titrated, usually from 92.2 µM), usual class: inhibitors; 360,000 tested, 0.21% active; active = well fitted falling curve with a large enough effect; inconclusive = small, poorly fitted or top-dose-only effect; inactive = no such curve, though single readings can be large or run the other way; note: nearly all actives have a fitted effect of over 50% in size
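Fission yeast strain RE007, carrying one chromosomally integrated HIV-1 vpr copy, was seeded at OD 0.01 in PMG+AL medium with 23 nL pinned compound. After 24 h at 30 °C and 99% humidity, viability was read by BacTiter-Glo luminescence.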
TbPYK inhibitor – blocks Trypanosoma brucei pyruvate kinase | Q57TT1 | TbPYK enzyme, Kinase-Glo Plus ATP luminescence, 45 min | Potency, µM (titrated, usually from 76.8 µM), hits mostly inhibitors | 410,000 tested, 0.12% active | AID 624173; note: nearly all actives have a fitted effect of over 50% in size
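T. brucei PYK with substrate was exposed to pin-transferred compounds across a concentration series, then started with 130 uM ADP (final). After 45 min at room temperature, Kinase-Glo Plus luminescence was read, normalized and curve-fitted.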
Giardia growth – inhibitors of Giardia lamblia growth; shares compounds with Giardia FBPA inh-1; Giardia lamblia trophozoite growth inhibition; Potency, µM (titrated, usually from 57.5 µM), most hits filed as inhibitors; 1,500 tested, 5% active;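 note: trophozoites exposed to compound for 48 h at 37 °C; nearly all actives have a fitted effect of over 70% in size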
Mammalian tox – toxic to mammalian cells in Giardia aldolase counter-screen; shares compounds with Giardia FBPA inh-1; mammalian cell viability counter-screen, qHTS; Potency, µM (highest dose often 57.5 µM), most hits filed as inhibitors; 1,500 tested, 4% active; AID 2786;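 note: Chinese hamster ovary cells used as mammalian cytotoxicity surrogate; viability measured as cellular ATP by luminescence; compound exposure lasted 48 h before reading; nearly all actives have a fitted effect of over 60% in size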
Giardia FBPA inh-2 – confirmation of Giardia fructose-bisphosphate aldolase inhibitors | 1,500 tested, 5% active | purified Giardia aldolase enzyme activity, qHTS | AID 2787 | Potency, µM (highest dose often 57.5 µM), hits mostly inhibitors | shares compounds with Giardia FBPA inh-1; note: nearly all actives have a fitted effect of over 45% in size
Rabbit aldolase – blocks rabbit muscle aldolase in Giardia aldolase selectivity test | AID 2794 | shares compounds with Giardia FBPA inh-1 | 1,500 tested, 4% active | Potency, µM (series often up to 57.5 µM), actives largely listed as inhibitors | Rabbit muscle FBPA enzyme inhibition, selectivity counter-screen; note: nearly all actives have a fitted effect of over 60% in size
GAPDH coupling – counter-screen for Giardia aldolase inhibitors: GAPDH coupling enzyme | shares compounds with Giardia FBPA inh-1 | GAPDH coupling enzyme counterscreen, biochemical, qHTS | Potency, µM (series often up to 57.5 µM), most hits filed as inhibitors | 1,500 tested, 6% active; note: nearly all actives have a fitted effect of over 55% in size
A number is an active result; i = inactive; ? = inconclusive; nt = no result shown; [ ] = dose if it differs, or a comment. Unless noted, calls come from the whole dose curve; as a rule, active = well fitted curve in the direction sought with a large enough effect; inconclusive = small, poorly fitted or top-dose-only effect, or another doubt; inactive = no such curve, though single readings can be large; an effect the other way counts as inactive or inconclusive.

SMILES | LmPK inhibitor | Giardia FBPA inh-1 | RE007 growth inh | TbPYK inhibitor | Giardia growth | Mammalian tox | Giardia FBPA inh-2 | Rabbit aldolase | GAPDH coupling
COc1ccc(N=NC2C(=O)N(c3ccccc3)N=C2C)cc1 (stereo unspecified) | i | 28µM | i | i | i | i | i | i | i
C/C(=N\NC(=O)c1ccccc1Cl)c1ccccn1 | i | ? | ? | i | nt | nt | nt | nt | nt
N#Cc1ccccc1S(=O)(=O)N1CCN(CC(O)COc2ccccc2F)CC1 (stereo unspecified) | i | 16µM | i | i | ? | i | i | i | i
O=C(CC1CC1)N[C@@H]1CC[C@@H](CCNS(=O)(=O)c2ccc(F)cc2)O[C@@H]1CO | nt | nt | i | nt | nt | nt | nt | nt | nt
COc1ccc(CNc2nc3c(c(=O)[nH]c(=O)n3C)n2CCCc2ccccc2)cc1 | i | i | i | i | nt | nt | nt | nt | nt
O=C(CSc1nccn1Cc1ccco1)Nc1ccccc1 | i | nt | i | i | nt | nt | nt | nt | nt
CN1CCN(C(=S)NC(=O)c2ccc(-c3ccccc3)cc2)CC1 | i | 18µM | i | i | i[10.4 µM] | i | i | i | i
CCCN1CCN(CC(=O)Nc2nncs2)CC1 | i | 4.5µM | i | i | i | i | i | i | i
CCC(C)[C@H](NC(=O)[C@@H]1Cc2ccccc2CN1)C(=O)NCc1ccc(C)cc1 (stereo partly specified) | nt | nt | i | i | nt | nt | nt | nt | nt
O=C(O)CC(Sc1n[nH]c(=S)s1)C(=O)O (stereo unspecified) | i | 4.5µM | i | ? | i | ? | ? | ? | ?
CCN(CC)c1ccc(N=Nc2ncn[nH]2)cc1 | i | 3.5µM | i | i | ? | 32µM | i | i | i
CN(C)C(=S)NC(=O)c1cccc(Cl)c1 | i | 16µM | i | i | 7.1µM | i | i | i | i
CN(C)S(=O)(=O)c1ccc(NC(=O)CN2CCCCCC2)cc1 | i | i | i | i | nt | nt | nt | nt | nt
COc1cc(/C=C/C(=O)c2c(O)cc(C)oc2=O)cc(OC)c1O | i | 16µM | i | i | i[10.4 µM] | i | ? | ? | ?
C=CCn1c(-c2ccoc2)n[nH]c1=S | i | 2.5µM | i | ? | ? | i | i | i | i
O=CN1CCN(C(=S)NC(=O)c2ccc(Cl)cc2)CC1 | i | 10µM | i | i | i | i | i | i | i
COc1ccc(NN=Nc2nc3c([nH]2)c(=O)n(C)c(=O)n3C)cc1 | i | 18µM | i | ? | ? | i | 13µM | ? | ?
O=C(NC(=S)Nc1ccc2oc(=O)ccc2c1)c1cccc(Cl)c1 | i | 10µM | i | i | 20µM | i | i | i | i
Cc1cc(NC(=O)c2ccccc2)n(-c2nc3ccccc3[nH]2)n1 | i | i | i | i | nt | nt | nt | nt | nt
Cc1ccc(C(=O)NC(=S)N2CCN(C)CC2)cc1 | i | i | i | i | nt | nt | nt | nt | nt
COc1ccc(NC2CCCN(C(=O)c3cccc(C)n3)C2)cc1OC (stereo unspecified) | i | nt | i | i | nt | nt | nt | nt | nt
CCOC(=O)c1c(C)[nH]c(C)c1S(=O)(=O)N(C)CC(=O)Nc1ccccc1F | i | i | i | i | nt | nt | nt | nt | nt
COc1ccccc1C(C(=O)c1ccccc1)c1ccc(O)cc1 (stereo unspecified) | nt | nt | i | nt | nt | nt | nt | nt | nt
COc1cc(C(c2c(C)[nH][nH]c2=O)c2c(C)[nH][nH]c2=O)cc([N+](=O)[O-])c1O | i | 16µM | i | i | i | i | 5.6µM | ? | i
Cc1ccc(C)c(NC(=S)NNc2ccc(F)cc2F)c1 | i | ? | i | i | nt | nt | nt | nt | nt
CCc1nnc(NC(=O)CN2CCN(CC)CC2)s1 | i | 3.5µM | i | i | i[10.4 µM] | i | i | i | i
CCOC(=O)[C@]12CCC=C1N(Cc1ccccc1)C(=O)[C@H](CC(=O)NCc1cccs1)C2 | nt | nt | i | i | nt | nt | nt | nt | nt
O=C(CN1C(=O)C2C3C=CC(C3)C2C1=O)OCC(=O)c1ccc(Cl)c([N+](=O)[O-])c1 (stereo unspecified) | nt | nt | i | i | nt | nt | nt | nt | nt
O=C(Nc1cccc2cccnc12)c1cc(F)c(F)cc1Cl | i | i | i | i | nt | nt | nt | nt | nt

Screens deposited in PubChem by National Center for Advancing Translational Sciences (NCATS).
